Reference: PubChem BioAssay AID463205 (Broad Institute, 2010)
The campaign covered roughly 2,400 compounds. About 20 (0.8%) were called active. The full list was thinned out, with actives kept by preference. Unmarked numbers belong to inactive results.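 The calls were made as follows: active = AC50 no more than ten times the highest tested concentration, or full inhibition at every dose giving a flat fit (cut at about 30 µM in these data); inconclusive = flat fit with activity between 30% and 70%, or poor-quality invalid fit; inactive = AC50 more than ten times the top tested dose.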

Assay: luciferase-based ADP detection interference – biochemical, luminescence, cell-free, homogeneous, artefact control for GSK-3a inhibitor project, dose response (AID 463205);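 also: kinase-free counter-screen against the ADP-Glo detection reagents only; potency is for inhibitors that reduce the luminescence signal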
Conditions: Cell-free ADP-Glo detection reagents, 5 uM ADP

Compound | AC50
COc1ccc(/C=C2\Oc3cc(OCC(=O)N4CC(O)C[C@H]4C(=O)O)ccc3C2=O)c(OC)c1OC (stereo partly drawn) | > 30 µM
COc1ccccc1OCC(=O)Nc1sc2c(c1C(N)=O)CCC2 | > 30 µM
Cc1nc(N2CCOCC2)nc(N2CCCCC2)c1[N+](=O)[O-] | > 30 µM
CN(C)C(=O)c1ccc(NC(=O)c2cc(-n3cnnc3)ccc2Cl)cc1 | > 30 µM
Cc1cccc(C)c1OCC(O)CNC(C)c1ccccc1 (stereo not drawn) | > 30 µM
C#CCOCCOCCOCCNc1nc(N2CCN(C(=O)CCCCCCCCCCNC(=O)[C@H]([C@@H](C)CC)n3cc(CCCCCN)nn3)CC2)nc(N2CCN(C(=O)CCCCCCCCCCNC(=O)[C@H](CO)n3cc(CCCCCN)nn3)CC2)n1 | > 30 µM
O=C(COC(=O)c1cccc(S(=O)(=O)N2CCOCC2)c1)Nc1ncc(Cl)cc1Cl | > 30 µM
CCNc1nc(NCC)nc(C(=O)OCCO)n1 | > 30 µM
CC(C)=CC(=O)NCc1c(Cl)cccc1-n1cccc1 | > 30 µM
COc1ccc(CCn2cnc(=O)c(C#N)c2C)cc1OC | > 30 µM
COc1cc(C2c3sc(=O)[nH]c3SC3C4CCC(C4)C23)ccc1O (stereo not drawn) | > 30 µM
COc1ccc(C(=O)Nc2nc(C)cc(C)n2)cc1 | > 30 µM
O=S(=O)(c1cccc(NC(=S)NCc2ccco2)c1)N1CCOCC1 | > 30 µM
COc1cccc(/C=N/n2cncn2)c1OCC#N | > 30 µM
CN(C)c1ccc(/C=N/NC(=O)c2ccccc2Cl)cc1 | > 30 µM
O=C(COC(=O)c1cccs1)Nc1ccc(Cl)cn1 | > 30 µM
O=C(NC1(C(F)(F)F)NC(=O)N(Cc2cccnc2)C1=O)c1ccncc1 (stereo not drawn) | > 30 µM
CC(=O)Nc1cccc(-c2csc(Nc3ccc(C)cn3)n2)c1 | > 30 µM
CN(C)c1ccc(Nc2nc(N)c3ccccc3n2)cc1 | 22.8 µM (active)
CCOC(=O)/C(C#N)=C/c1cn(CCC(=O)O)nc1-c1cccc(Br)c1 | > 30 µM
COc1ccc(NC(=O)CSc2nnc(-c3cccc(O)c3)o2)cc1 | > 30 µM
O=C(Nc1ccccc1C(=O)N1CCOCC1)c1cccnc1 | > 30 µM
O=C(c1ccc(Cn2cnnn2)cc1)N1CCCC(Nc2ccc(F)cc2)C1 (stereo not drawn) | > 30 µM
N#Cc1sc2nc3c(c(-c4ccco4)c2c1N)CCCC3 | > 30 µM

Compound | AC50
Cc1cccc2c(N=Nc3ccccc3)c(O)[nH]c12 | > 30 µM
CCn1c(C)nc2cc(-c3nc4n(n3)Cc3ccccc3-4)ccc21 | 24.3 µM (active)
COc1ccc(/C=C/c2nc(N)nc(-c3ccccc3O)n2)cc1 | > 30 µM
C=CCSc1ncnc2c1oc1nc3c(cc12)COC(C)(C)C3 | > 30 µM
N#CC1=C(SCc2ccccc2)NC(=O)CC1c1ccco1 (stereo not drawn) | > 30 µM
Cc1ccc(S(=O)(=O)N2CCN(CC(=O)N/N=C\c3ccccn3)CC2)cc1 | > 30 µM
CCOC(=O)c1nnn(-c2ccc(OC)cc2)c1N | > 30 µM
COC1(OC)N=C(N)C2(C#N)C(c3ccc4c(c3)OCO4)C12C#N (stereo not drawn) | > 30 µM
CC(=O)c1sc(NC(=O)CN2C(=O)C3CCCCC3C2=O)nc1-c1ccccc1 (stereo not drawn) | > 30 µM
Cc1ccc(-c2nc3n(n2)Cc2ccccc2-3)cc1 | > 30 µM
CCc1c(C)c(C#N)c2nc3ccccc3n2c1NCC1CCCO1 (stereo not drawn) | > 30 µM
CC(=O)Nc1ccc(C2(c3ccc(NC(C)=O)cc3)NC(=O)c3ccccc32)cc1 | > 30 µM
Nc1nonc1-n1nnc(C(=O)N/N=C/c2ccc(Cl)cc2Cl)c1CN1CCOCC1 | > 30 µM
O=C(NCCN1CCN(Cc2ccccc2)CC1)Nc1cc(Cl)cc(Cl)c1 | > 30 µM
NS(=O)(=O)c1ccc(Nc2nc(-c3ccccc3)cs2)cc1 | > 30 µM
CC(/C=N/NC(=O)CSc1nc2ccccc2n1C)=C\c1ccco1 | > 30 µM
Cc1ccc(NC(=O)CSCc2nc3c(nnn3Cc3ccc(F)cc3)c(=O)[nH]2)c(C)c1 | > 30 µM
N#CC1=C2SCN(Cc3ccco3)CN2C(=O)CC1c1c(F)cccc1Cl (stereo not drawn) | > 30 µM
CCOc1ccc(S(=O)(=O)Nc2cccc(C(=O)NCCCn3ccnc3)c2)cc1 | > 30 µM
CCCC1=C(C(=O)OCC)C(c2ccc(N(C)C)cc2)n2ncnc2N1 (stereo not drawn) | > 30 µM
CCN(C(=O)C1CCCN1S(=O)(=O)c1cccc2nsnc12)c1ccccc1 (stereo not drawn) | > 30 µM
O=C(c1ccccc1)c1cnc(Nc2ccccc2Cl)s1 | > 30 µM
COc1ccc(/C=C2\Oc3cc(OCC(=O)N4CC(O)C[C@H]4C(=O)O)ccc3C2=O)cc1OC (stereo partly drawn) | > 30 µM
CCOC(=O)c1cnc2c(C)cc(Cl)cc2c1N1CCN(C)CC1 | > 30 µM

Compound | AC50
NC(=O)c1ccc(NC(=O)CSc2nnc(-c3ccc4c(c3)OCO4)o2)cc1 | > 30 µM
CC(=O)N1CCN(c2ccccc2NC(=O)c2ccc(Br)o2)CC1 | > 30 µM
CCOC(=O)c1cnn(C)c1NC(=O)c1ccc(Cl)cc1Cl | > 30 µM
O=C(CNC(=O)c1ccccc1)N/N=C/C=C/c1ccccc1 | > 30 µM
O=C(CSc1nnc(-c2ccncc2)s1)Nc1ccccc1 | > 30 µM
CC(C)(C)c1ccc(/C=C2\Oc3cc(O)ccc3C2=O)cc1 | > 30 µM
CCCCN(CC)C(=O)c1oc2ccc(S(=O)(=O)N3CCCC3)cc2c1C | > 30 µM
C/C(=N\NC(=O)c1nnn(-c2nonc2N)c1-c1ccccc1)c1cccnc1 | > 30 µM
Cc1cccc(C(=O)O/N=C(\N)c2cccc([N+](=O)[O-])c2)c1 | > 30 µM
Nc1ncnc2c1ncn2[C@@H]1O[C@H](COS(=O)(=O)O)[C@@H](O)[C@H]1O | > 30 µM
Cc1nnc(SCC(=O)N2c3ccccc3CC2C)s1 (stereo not drawn) | > 30 µM
O=C(Nc1cccc(-c2cnc3ccccc3n2)c1)c1ccncc1 | > 30 µM
CC(=O)c1cccc(NC(=S)NC(=O)CC(C)C)c1 | > 30 µM
CC(=O)N1CCN(c2ccccc2NC(=O)c2ccc(-c3cccc([N+](=O)[O-])c3)o2)CC1 | > 30 µM
COc1ccccc1NC(=O)Nc1ccccc1Br | > 30 µM
Fc1ccc(Nc2ncnc3ccccc23)cc1 | > 30 µM
O=C(c1ccc2c3n(nc2c1)-c1ccccc1CO3)N1CCOCC1 | 22.5 µM (active)
Cc1cc(=O)[nH]c2cc(O)ccc12 | > 30 µM
CCn1c2ccc(F)cc2c2nc3ccccc3nc21 | > 30 µM
Cc1sc2ncnc(NCCCN3CCCC3=O)c2c1C | > 30 µM
CC(=O)Nc1sc2c(c1C(N)=O)CCCC2 | > 30 µM
COc1cc(Br)c(C2C(C#N)=C(N)Oc3n[nH]c(-c4cccnc4)c32)cc1OC (stereo not drawn) | > 30 µM
COc1ccc(CNc2ccc3cn[nH]c3c2)c(OC)c1OC | > 30 µM
C=CCNc1nc(N)c(C(=O)Nc2cc(C)on2)s1 | > 30 µM

Compound | AC50
Clc1cccc(/C=N/Nc2ncnc3ccccc23)c1 | > 30 µM
CCOc1ccc(Nc2nc(N(C)c3ccccc3)nc(N)c2[N+](=O)[O-])cc1 | > 30 µM
CC(C)c1c(C(=O)N/N=C/c2ccncc2)nnn1-c1nonc1N | > 30 µM
COc1ccc(/C=C/c2nc(N)nc(-c3ccccc3O)n2)cc1OC | > 30 µM
CCCCc1ccc(NC(=O)N[C@H](C(=O)O)C(C)CC)cc1 (stereo partly drawn) | > 30 µM
CCOC(=O)c1sc(NC(=O)C2CC2)cc1C | > 30 µM
CCN(CC)C(=O)c1oc2ccc(S(=O)(=O)N3CCCCCC3)cc2c1C | > 30 µM
COc1ccc(C2C3(C#N)C(N)=NC(OC)(OC)C23C#N)cc1 (stereo not drawn) | > 30 µM
CCn1c2ccccc2c2nnc(SCC(N)=O)nc21 | > 30 µM
COc1ccc(Cl)cc1Nc1nc(N)c2ccccc2n1 | > 30 µM
CCNc1cc(N2CCCC2)ccc1[N+](=O)[O-] | > 30 µM
Cc1nc2sc3c(c2c(=O)o1)CC(C)(C)OC3 | > 30 µM
O=C(Nc1cccc(O)c1)c1ccc([N+](=O)[O-])cc1Cl | > 30 µM
Cc1ccnc(NC(=O)Cn2c(=O)oc3cc(S(=O)(=O)N4CCCC4)ccc32)c1 | > 30 µM
Cc1ccc(-c2cn3cccnc3n2)cc1NC(=O)c1cccs1 | > 30 µM
O=C(O)CCSc1nnc(-c2ccncc2)n1-c1ccccc1 | > 30 µM
COc1ccc2cc(C(=O)NCc3ccco3)c(=O)oc2c1 | > 30 µM
COc1ccccc1N1CCN(C(=O)c2cc(-c3ccccc3)on2)CC1 | > 30 µM
CC(C)c1cc(C(N)=O)c(NC(=O)C2CCC2)s1 | > 30 µM
O=[N+]([O-])c1cc(S(=O)(=O)c2ccc(N3CCCCC3)c([N+](=O)[O-])c2)ccc1N1CCCCC1 | > 30 µM
COc1cc(OC)cc(C(=O)O/N=C(\N)c2ccccn2)c1 | > 30 µM
